Measurements published in PubChem BioAssay (EPA / NIEHS).
The source holds several records for some structures; these can differ, active in one and inactive in another. Activity calls are given as the source filed them. Rule for the calls: active = hit-call score of the fitted dose curve at least 0.9, where 1 is the maximum; inactive = score below 0.9.

Read-out: Keratin 19 (KRT19), KRT19 (gene 3880)
Assay: LTEA_HepaRG_KRT19: Life Technologies and Expression Analysis (LTEA) Assay for Keratin 19 (KRT19) using HepaRG (AID 2283512)
Conditions: mRNA level, 48 h; actives raise or lower the signal
Description: LTEA_HepaRG is a cell based, multiplexed-readout assay that uses HepaRG, a human liver cell line, with measurements taken at 48 hours after chemical dosing on a 96-well plate.LTEA_HepaRG_KRT19 is one of 102 assay component(s) measured in the LTEA HepaRG cell culture assay. It is a marker of Cell proliferation, survival, death.Data from the assay component LTEA_HepaRG_KRT19 was analyzed into 1 endpoint. This assay endpoint, LTEA_HepaRG_KRT19, was analyzed with bidirectional fitting relative to DMSO as the negative control and baseline of activity. Using a type of inducible reporter, measures of mRNA induction for gain or loss-of-signal activity can be used to understand regulation of transcription factor activity. To generalize the intended target to other relatable targets, this assay endpoint is annotated to the filaments intended target family, where the subfamily is keratin.
A total of 1060 chemcials from the ToxCast library were tested in eight-point concentration-response experiments. Cell culture and cytotoxicity assays were conducted at Thermo Fisher Scientific's Custom Services facility (Madison, WI). A single lot of human HepaRG cells (Thermo Fisher Scientific, Frederick, MD) was used for the cell culture experiments. 96-well format collagen type I coated plates of human HepaRG cells were prepared using established methods. Briefly, cryopreserved HepaRG cells were thawed, plated at a density of approximately 100,000 cells/well in HepaRG Thaw, Plate, and General Purpose media (HPRG770, Thermo Fisher Scientific), and incubated for 48 hours. 0.5% DMSO was selected as vehicle control to balance the requisite need of DMSO in HepaRG cultures to maintain differentiation (for example, baseline metabolism, proportions of hepatocytes vs. cholangiocytes), while enabling further hepatic receptor pathway activation (for example, PXR and CAR) in response to chemical exposure. 48 hours after plating, the culture medium was replaced with HepaRG Serum-Free Incudtion Media. Cells were exposed to each test chemical in duplicate and maintained in CO2 incubators for another 48 hours. Chemical plates were thawed to room temperature and 200x concentrations of treatment groups were prepared. 8-point conentration-reponse curves were made with the highest exposure at 100 uM, followed by half-log dilutions, all in 0.5% DMSO. Each test plate contained variouse controls, induction positive controls (1mM phenobarbital), cytotoxicity positive controls ([…] aflatoxin B1), vehicle controls (0.5% DMSO), and total lysis controls (0.5% DMSO). Cell morphology images were taken using an Essen IncuCyte FLR automated microscope, with six 96-well plates imaged in about 24 minutes. Images were captured and exported and JPEG files. Spent culture media was transfered to black-well plates for the LDH assay, and remaining media was sorted at -80 C for later use. Cells were treated with RLT buffer and frozen until shipped for gene expression analysis. Total RNA was isolated from the cell suspension in 75 uL of Buffer RLT (Qiagen, Germantown, MD 20874) by Quintiles/Expression Analysis (Durham, NC) using a custom isolation procedure. Total RNA from each plate well was transferred to a preamplification plate. Fluidigm's 96.96 Dynamic ArrayTM (Fluidigm, Amsterdam, the Netherlands) technology was used for gene expression analyses by quantitative reverse transcription polymerase chain reaction (qRT-PCR, performed by Quintiles/Expression Analysis, Durham, NC)89. Standard TaqManTM Assays (Applied Biosystems/ThermoFisher Scientific, Foster City, CA) were used to assess the expression of 93 genes selected based on their selectivity and sensitivity to important hepatic receptors known to be modulated by environmental chemicals; importance in human hepatocyte functionality; and hepatotoxicity. […]

SMILES	outcome	AC50
O=[N+]([O-])c1ccc(O)c([N+](=O)[O-])c1	inactive	
O=C(O)C(F)(F)C(F)(F)C(F)(F)C(F)(F)C(F)(F)C(F)(F)C(F)(F)C(F)(F)C(F)(F)C(F)(F)F	inactive	
CC(C)(OO)c1ccccc1	inactive	
CC(C)(C)CC(C)(C)c1ccc(O)cc1		25.9 µM (active)
ClC1(Cl)C2(Cl)C3(Cl)C4(Cl)C(Cl)(Cl)C5(Cl)C3(Cl)C1(Cl)C5(Cl)C24Cl (configuration not stated)	inactive	
CCC(C)(C)c1ccc(O)c(C(C)(C)CC)c1	inactive	
C[C@]12CCC(=O)C[C@@H]1CC[C@@H]1[C@@H]2CC[C@]2(C)[C@@H](O)CC[C@@H]12	inactive	
CCN1CCC2(CC1)COc1cc3c(cc12)N(C(=O)c1ccc(-c2ccc(-c4nnc(C)o4)cc2C)cc1)CC3	inactive	
O=c1[nH]c(=O)[nH]c(=O)[nH]1	inactive	
CC(=O)[O][Hg][c]1ccccc1		4.54 µM (active)
O=C(O)C(Cl)(Cl)Cl	inactive	
CN(C)N=O	inactive	
CCCCCCCCc1ccc(O)cc1	inactive	
COc1cc(-c2ccc(N)c(OC)c2)ccc1N	inactive	42.3 µM (active)
CCC(=O)C(CC(C)N(C)C)(c1ccccc1)c1ccccc1 (configuration not stated)		18.9 µM (active)
CC(C)(c1ccccc1)c1ccc(O)c(C(C)(C)c2ccccc2)c1	inactive	

SMILES	outcome	AC50
ClCC(Cl)CCl	inactive	
C[C@@H]1C[C@@H]([C@H](O)CC2CC(=O)NC(=O)C2)C(=O)[C@@H](C)C1		12.5 µM (active)
NC(=O)O	inactive	
Cn1sc(Cl)cc1=O	inactive	
C=CC(=O)OCCCCCC(C)C	inactive	
O=C(Nc1ccc2[nH]ccc2c1)c1cc2cc(F)ccc2n1Cc1cccc(F)c1		50 µM (active)
CCOP(=S)(OCC)Oc1nc(Cl)c(Cl)cc1Cl	inactive	
CCOP(=S)(OCC)SCSP(=S)(OCC)OCC	inactive	
CC12CC1(C)C(=O)N(c1cc(Cl)cc(Cl)c1)C2=O (configuration not stated)	inactive	
Cc1ccccc1N	inactive	
CC(C)(C)c1cc(O)ccc1O	inactive	
Oc1cccc2cccnc12	inactive	
C=C(C)C(=O)[O][Sn]([CH2]CCC)([CH2]CCC)[CH2]CCC	inactive	
O=C1C2(Cl)C3(Cl)C4(Cl)C(Cl)(Cl)C5(Cl)C3(Cl)C1(Cl)C5(Cl)C24Cl (configuration not stated)		93.5 µM (active)
O=C(O)C(F)(F)C(F)(F)C(F)(F)C(F)(F)C(F)(F)C(F)(F)F	inactive	
